In all, about 33,000 sequences were measured (“E-score (-0.5 to 0.5)”: median about -0.0034, highest 2% from about 0.25 on). This is one part of a sample in which the highest values are shown more often than they occur.
What follows are sequences tested against T1, Yap3 (UniProt P38749) (assay: PBM E-score (8-mer binding enrichment) (E-score (-0.5 to 0.5)); higher = stronger / more preferred TF binding). Settings: protein concentration: 100 nM; construct: GST-full length.
T1 sequence: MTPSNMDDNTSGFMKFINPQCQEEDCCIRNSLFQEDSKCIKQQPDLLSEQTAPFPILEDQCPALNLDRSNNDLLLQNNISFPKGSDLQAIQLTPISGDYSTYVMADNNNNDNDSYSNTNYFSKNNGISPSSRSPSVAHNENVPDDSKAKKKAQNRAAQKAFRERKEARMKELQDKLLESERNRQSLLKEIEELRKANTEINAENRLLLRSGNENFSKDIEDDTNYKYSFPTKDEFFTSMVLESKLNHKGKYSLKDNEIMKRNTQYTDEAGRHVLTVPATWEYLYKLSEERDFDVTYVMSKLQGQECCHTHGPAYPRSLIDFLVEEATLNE
Procedure, shortened: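 GST-tagged yeast TFs (full-length or DNA-binding domain) were made by PURExpress in vitro transcription/translation and applied at about 100-200 nM to universal all-10-mer Agilent arrays. The arrays were made double-stranded by primer extension, on fresh or once-stripped slides. Bound protein was detected with fluorescent anti-GST, and scans were normalised with masliner. Each ungapped eight-base word, pooled with its reverse complement, received an E-score (modified Wilcoxon-Mann-Whitney statistic) from the Universal PBM Analysis Suite.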

Sequence	PBM E-score
GTTTATAA	0.224
ATTGGCTC	0.0983
CCAGCCCG	-0.258
GAAATGAC	0.259
ACCATAAA	0.141
CATAATAG	0.189
AATATTCC	0.281
ACGCGGGG	-0.0549
GAGCCACA	-0.104
AATAATCG	0.107
ACACATAA	0.299
AATGTAAG	0.307
ATATAAAT	0.242
AGTCCTAC	-0.125
AATCAACA	0.304
CTGAAATA	0.165
GTATCCGA	-0.0824
ACAAAGTG	0.0611
ATGCTACC	0.0357
ATATTAAC	0.274
ATAGAGCA	0.0256
AAAATACT	0.0626
GGAACGAC	-0.133
CTTTATAA	0.206
AAGAATAT	0.0717

Sequence	PBM E-score
ATGAAAAA	0.278
ATATTCAC	0.254
CAAATGAA	0.14
ATAAATTA	0.365
CATAATCG	0.187
AAATTTAC	0.219
ATCGAGTC	-0.0569
ACATTACG	0.286
ATAAATTC	0.153
AATAAAAA	0.27
AATAATCA	0.11
ATTTCATC	0.269
GGCTACGA	-0.0605
AATTTATG	0.252
ATTAGAGC	0.116
GCGGTCGA	0.0757
GTAAAATA	0.117
TGCAATAA	0.272
ATTTGTAC	0.0689
CTAAGCAA	-0.0294
GAAATACA	0.0912
ACTTTATA	0.259
CGCGTCGA	0.0342
CTGTGATA	-0.106
AATTACAA	0.151

Sequence	PBM E-score
CGAGAACC	-0.00819
ATAAACAA	0.279
GAACCCTA	-0.054
AAAACTAT	0.182
GCATTACA	0.1
AGTCGCGA	0.272
GATTTTAC	0.161
ACTTATAT	0.29
ATAAAGTG	0.271
ACTGTAAC	0.0996
AATTATTC	0.256
TCGATTAA	0.308
AGGTGCCG	-0.101
GATTCAAA	0.0843
GGTCCACC	-0.329
GTGTAGTA	0.0243
CACAGTAG	0.0618
AGGTTTGA	-0.014
AATGGAAC	0.12
CATATAAA	0.183
ATGTTGCA	0.0661
GGCATATA	0.268
AGTAAAAA	0.208
ACGCACGC	0.262
GCGTGGCC	-0.3

Sequence	PBM E-score
AAAATTTT	0.246
ACAAAACA	0.202
ACACCATA	0.164
AGTTTATA	0.205
GGGTAATA	0.0455
AATAAAAC	0.315
CTCAGCGC	-0.114
AAAAAACA	0.315
ATGGGTAG	-0.0623
AACGATAT	0.269
TAACGCTA	0.023
AGTATAAT	0.293
AATATTCA	0.223
ACATTACT	0.213
CAAGGTAG	-0.142
GGGGAGAC	-0.304
CAACGGAA	0.15
CGTCAATC	0.0678
CAGGTTAC	0.0255
AGTCGACT	0.277
ATAATTCG	0.242
CCTAATTA	0.136
ACCTAATA	0.274
GAAACTAA	0.00343
CGTCGCGA	0.141

Sequence	PBM E-score
ACCCTTTA	0.101
CGCGATTC	0.198
AAATGCCG	0.113
TGCGACAA	-0.00108
ATTACAAG	0.166
TATGCGAA	0.0891
CGGAGCAG	-0.191
ATGTGCAA	0.059
TAATGAAA	0.218
AGAAAGCA	0.232
CGCATATA	0.00761
GATTATGC	0.0614
AAGGTAAC	0.121
CGTCTGAC	0.066
GCGATTTA	0.0749
CGTTCATA	-0.0126
CAAGCTAA	-0.0766
AGAAATCA	0.0967
CTTTGTCA	0.15
CTGTAATA	0.113
AAGTATAC	0.266
GCAACAAA	0.193
CCTATTGA	0.0457
AAAATTTA	0.0414
CAAAAACG	0.136

Sequence	PBM E-score
TATCATGA	0.0822
AATGATTA	0.325
ATATATAT	0.231
CATTATTC	0.185
CCTTAGCC	-0.0133
GACTAAAA	0.0994
CATAATCC	0.0889
CGCTATCC	0.0718
ATAATTAC	0.333
ACGAAGAA	0.282
CAGGGTCC	-0.29
AAACAGCG	0.2
AGTGCGGC	-0.165
GTAGACCA	-0.0918
AGAACGCG	0.14
CGTAAATA	0.262
ATATATAA	0.295
CCGTGGAA	-0.00863
GTAATAAC	0.188
CGTGGATA	-0.0137
CTAGTATC	0.0604
CATACGAC	0.0835
ATAATACC	0.226
AGTTTCGG	0.0851
GTAATAAA	0.266

Sequence	PBM E-score
TAATAACA	0.189
AATAGAAA	0.138
ACAAAATA	0.175
GATGCGAA	0.057
AACGGATG	-0.101
TTATAAAA	0.256
GTACATTA	0.0635
GATAATAA	0.113
ATTTTTTA	0.255
CACCTTCA	0.014
CCGTGAGA	-0.162
AAAATAAG	0.271
AATTTTAG	0.107
ACTACGTG	-0.166
TCGATGCA	-0.0467
AAGTGGAC	-0.033
AGAGATAA	0.169
GAAAGAGA	0.0574
ATTAAAGG	0.199
GGCTTGAA	0.0362
ACACGTAT	0.0936
AGAATAAA	0.261
GAACAAAA	0.346
AATATATG	0.304
CGATGGCC	-0.0485

Sequence	PBM E-score
CGTATTTA	0.313
CATCTACG	-0.0208
GTGCAGCA	-0.204
AGTGGAAC	-0.0961
CAAACGAA	0.0114
ATAGGGCC	-0.174
ATATCAAT	0.268
ATTACAGA	0.11
ATATAAGA	0.346
CGTAATAG	0.314
CACATAAG	0.053
ACAAATTA	0.242
GACATAAC	0.22
TCGGGCCA	-0.132
CTTTGATA	0.189
TACAGTAA	0.183
CAATTTCC	0.0859
GTCAAAGA	-0.0517
AATGAGAT	0.266
ATTAATAA	0.405
GTACGTCA	0.267
GAGAACAC	-0.00708
CTGTATGC	-0.0877
AATTTTAT	0.266
ATTACGGG	0.0809

Sequence	PBM E-score
GAATATTA	0.263
ACCAGACC	-0.206
CGTCGCAG	-0.0218
ACTTGTCC	0.0688
TAAAATGA	0.23
GACACCGA	-0.136
AAAATATG	0.256
ATAAAAAT	0.199
AATTATTA	0.311
GTATTAAA	0.141
TACGCTGA	0.156
GAGTGGAA	0.0318
TGAGACAA	0.0572
CAAAACTA	0.223
AATCCTCC	-0.0151
ACTTTACT	0.284
GAATGGAA	0.131
AAATATGA	0.224
GGCACTAA	0.107
GCTCCAGC	-0.037
GGACCGGA	-0.112
CCATTACA	0.272
ACCTATTA	0.11
CCACCATC	-0.238
CCTAATGA	0.128

Sequence	PBM E-score
GGTGGCGA	-0.0578
CCGCGAGG	-0.0632
AACAGCAC	0.0426
ATGGTATG	0.00998
GGCCCACA	-0.119
ACTTCCGG	0.0969
CCTTTGGA	-0.218
GACAAAAC	0.179
CATAAATA	0.197
ATTACCAC	0.136
AATTCGCC	0.125
ACCAATAG	-0.0827
TAAAAATA	0.26
CCCCGCCA	0.0511
AATGGAGG	-0.119
ATATTAAG	0.0834
CATTATTA	0.334
ATTATATA	0.3
AGTGAAGG	0.0123
CAAGCAAA	0.00556
ATCCCATA	-0.106
AATTTAAC	0.113
ACTTAAGT	0.193
CATAATTA	0.316
CTGAGACA	-0.0945

Sequence	PBM E-score
CTGTAAGC	-0.0121
AACATAAT	0.334
CCTTCTCG	-0.134
AATATATC	0.157
GTAGCCGA	-0.114
ATGACAAG	-0.0324
CATCTGGC	-0.066
GTTGCTAA	0.251
ATTCTTCA	0.0724
AACTCAAA	0.187
GGAACAAA	0.311
GATGGGGA	-0.0817
AGCAAAGA	0.0203
CCTAAGCG	-0.033
TGACGTCA	0.331
GGGATTGA	-0.173
CGGGTAAC	-0.0884
GCTAGGAC	-0.11
TATACTGA	0.295
ACTAATAA	0.303
ATACTACA	0.28
AATGCAGT	0.0696
CGCAGGTA	-0.116
ATTACTCA	0.299
TCATATAA	0.203

Sequence	PBM E-score
AATATCAC	0.222
AACGCGCT	-0.012
AGCGAGCC	-0.122
ATTTGTTA	0.166
CAATATAC	0.112
CATGTAAA	0.0358
TAAAGTGA	0.263
CTTTGACC	0.0628
GCGGTAGA	0.00783
ACCCCTCT	-0.251
GATTTCCA	0.0257
AATTAGAA	0.0871
CATAAGAA	0.21
CATGTTGC	-0.0984
CACGAACA	0.192
AAAAAAAA	0.244
AATTAAGA	0.154
AATAAATT	0.186
GAAATATC	0.0879
AAATGTAA	0.227
GTGAACAC	-0.156
ACCAAGAC	0.175
CACATAAC	-0.0392
ATACTAAA	0.188
CCCACGTC	-0.122

Sequence	PBM E-score
CCAATGAG	-0.0674
GGTCGCGA	0.0906
CACCCGAA	0.0804
CTCTATTA	0.0839
GGATACGA	0.0439
ATCGGAAA	0.112
AGTATTAC	0.26
ACCTAGGG	-0.0254
AAACCTCG	-0.132
AATCTGCG	-0.0221
CATTGGTA	0.0377
ACTAAATC	0.198
ATATATGA	0.185
AATGAGAG	-0.0586
TATTCACA	0.27
ACCAGGTG	-0.245
AACGATAG	0.116
AAGAATCC	-0.111
ATATAATA	0.299
CTCATTCC	0.139
CGGACTAG	-0.101
ACCCGGGT	-0.12
GGTTATTA	0.158
ATATTGAC	0.069
AATCCCGG	-0.139

Sequence	PBM E-score
GTAGCGTA	0.0978
ACTTACGC	0.122
GAATATGA	0.168
ATTACTGG	-0.0154
CATATTAA	0.299
AACAAATA	0.25
TAAGAACA	0.326
GGATTGGA	0.19
GGAGTAAA	0.267
ACTTTATG	0.124
TACAACTA	-0.028
CAAATATG	0.131
ATTGAATA	0.256
CTAATAAA	0.178
CCTAATTC	0.036
CAGTTTGC	0.124
GCCGAATA	0.115
AGCACACT	0.0288
GAAATTAA	0.342
CATTATCG	0.129
TCAAAGAA	-0.0713
GAGGCACA	-0.0567
GGTTAGTA	0.0941
